In the library only some 15% were active in any assay of this set; here they are far more common.
Pf growth 48h = Primary qHTS for delayed death inhibitors of the malarial parasite plastid, 48 hour incubation; P. falciparum luciferase growth in erythrocytes, 48 h; Potency, µM (highest dose often 28.7 µM), for the others: at the highest dose activity change, negative = inhibition, hits mostly inhibitors; 310,000 tested, 5.9% active; AID 504832, 2011; further: potency means the concentration at half of the fitted maximal effect; on the % scale 0 is the no-effect control and ±100 the full control effect
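Here the parasites carry a stable luciferase gene and grow inside erythrocytes in Albumax-based RPMI medium with compound for one erythrocytic cycle. Activity is scored as loss of luminescent signal.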
Sm TGR inh = qHTS Assay for the Inhibitors of Schistosoma Mansoni Peroxiredoxins | purified TGR, DTNB reduction, TNB absorbance 405 nm | Potency, µM (doses to about 114 µM), inactives show top-dose activity change, negative = inhibition, actives largely listed as inhibitors | 360,000 tested, 3% active | AID 485364, 2010; further: potency means the concentration at half of the fitted maximal effect; on the % scale 0 is the no-effect control and ±100 the full control effect; nearly all actives have a fitted effect of over 60% in size
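Kinetic colorimetric format: TGR-catalysed, NADPH-driven DTNB reduction monitored via TNB absorbance. Enzyme dispensed at 20 nM; compound exposure 15 min at room temperature before reaction start.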
SARS PLP yeast = qHTS of Yeast-based Assay for SARS-CoV PLP | Potency, µM (doses to about 32.9 µM), without a hit: at the highest dose activity, positive = growth rescue, most hits filed as activators | AID 485353, 2010 | 330,000 tested, 0.19% active | S. cerevisiae expressing SARS-CoV PLpro, growth rescue; calls by dose curve; further: potency means the concentration at half of the fitted maximal effect; 0% is about no effect; nearly all actives have a fitted effect of over 55% in size
HCMV antiviral = qHTS Assay for inhibitors of the human cytomegalovirus (HCMV); AID 1259415, 2018; activity change, negative = inhibition, % at 57.5 µM; 410,000 tested, 4.5% active; HFF cells, HCMV-luciferase reporter, 72 h; active compounds read low; in the data active means activity change below about -60%; inconclusive means no clear call, values can overlap the other calls; inactive means above about -39%; further: on the % scale 0 is the no-effect control and ±100 the full control effect
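Luciferase read-out from HCMV-luciferase-infected HFFs (MOI 1 PFU/cell) 72 h post infection at 37C; compounds added after 16 h cell attachment; activity normalized between buffer-only basal and Salinomycin (10uM) inhibitor controls.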
Pf growth 96h = Primary qHTS for delayed death inhibitors of the malarial parasite plastid, 96 hour incubation; P. falciparum luciferase reporter growth, 96 h; Potency, µM (highest dose often 28.7 µM), for inactives: at the top dose activity change, negative = inhibition, hits mostly inhibitors; 320,000 tested, 6.9% active; further: potency means the concentration at half of the fitted maximal effect; on the % scale 0 is the no-effect control and ±100 the full control effect
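Parasite growth measured via integrated firefly luciferase reporter in P. falciparum. Infected erythrocytes at 2% hematocrit, 0.05% parasitemia final were treated 96 hours at 37 C under 5% CO2, and luminescence was read.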
HCV inhibitor = qHTS Assay for Inhibitors of Hepatitis C Virus (HCV). Huh7.5.1 HCVcc-Cre infection, luciferase reporter, 44 h. Potency, µM (top dose mostly 41.8 µM), without a hit: top-dose activity change, negative = inhibition, actives largely listed as inhibitors. 340,000 tested, 3.4% active. AID 651820, 2012; further: potency means the concentration at half of the fitted maximal effect; on the % scale 0 is the no-effect control and ±100 the full control effect
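Antiviral activity was scored by luciferase reporter output from cells infected with HCVcc-Cre (~0.5 moi) in presence of compound, 44 h infection period, cells seeded 1,000/well 4 h prior.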
The depositor's hits bear a star; ? = inconclusive; . = not tested or not shown; [ ] = dose if it differs, or a comment. Unless noted, the call rests on the fitted dose curve; in most records, active means well fitted curve in the direction sought with a large enough effect; inconclusive means small, poorly fitted or top-dose-only effect, or another doubt; inactive means no such curve, though single readings can be large; an effect the other way counts as inactive or inconclusive.

SMILES	Pf growth 48h	Sm TGR inh	SARS PLP yeast	HCMV antiviral	Pf growth 96h	HCV inhibitor
Cc1cc(C)cc(NC(=O)c2cccc(NC(=O)c3ccco3)c2)c1	.	.	.	11	.	?
Cn1c(Oc2ccc(Cl)cc2)c(C=O)c2ccccc21	?	11%	-2%	-13	9.3µM*	?
CN(C)S(=O)(=O)c1cccc(-c2cn3ccccc3n2)c1	18%	0%	8%	26	10µM*	12%
Nc1n[nH]c(N)c1N=Nc1ccccc1F	20%	5%	-4%	36	0%	11%
CCN1CCN(Cc2c(O)ccc3c(C)c(-c4ccc(OC)cc4)c(=O)oc23)CC1	.	-7%	.	3	.	.
NC(=O)C1CCN(CC(=O)N2N=CCC2c2ccccc2)CC1 (configuration not stated)	46%	14%	0%	-103*	19%	13%
COc1ccc(CCN2CC(C(=O)OCc3ccccc3Cl)CC2=O)cc1OC (configuration not stated)	.	.	.	-32	.	4%
Cc1ccc(/C=C/C(=O)c2ccccc2O)cc1	52%	-13%	2%	9	24%	14%
Cc1ccccc1N=Cc1cccc(O)c1O	?	5µM*	-86%	.	3%	9%
Cc1cc2nc(-c3cccc(NC(=O)CSc4ccc(Cl)cc4)c3)oc2cc1C	.	2%	.	53	.	.
COC(=O)C(Cc1cccc(C)n1)(c1ccccc1)c1ccccc1	9.3µM*	15%	-2%	25	?	-21%
CNC(=S)N(C)CCc1cc2c(c(OC)c1C=C1C(=O)NC(=O)NC1=O)OCO2	?	?	0%	-5	5.2µM*	-12%
COc1cccc(NS(=O)(=O)c2ccc3[nH]cc(C(=O)NCCN4CCOCC4)c(=O)c3c2)c1	13µM*	-4%	-3%	-6	7%	14%
CCN(CC)CCOc1ccc(/C(=C(\Cl)c2ccccc2)c2ccccc2)cc1	2.1µM*	0%	.	-18	2.3µM*	11µM*
COc1ccc(Cn2cc3c(-c4ccc(F)cc4)nnc-3c3cc(OC)c(OC)cc32)cc1	0.15µM*	-5%	3%	14	0.15µM*	?
COc1ccc(Nc2nc3ccc(Cl)cc3n3nnnc23)cc1OC	.	3%	.	25	.	.
CCOc1cc(/C=N/NC(=O)c2ccncc2)ccc1OC(=O)c1ccccc1	0%	-16%	0%	12	38%	7%
CCOC(=O)c1sc(NC(=O)CN2C(=O)NC3(CC(C)CC(C)(C)C3)C2=O)c(C(=O)OCC)c1C (configuration not stated)	8.3µM*	4%	17%	-19	2.1µM*	5%
CCOc1ccc(N2CC(=O)Nc3ccccc3NCC2=O)cc1	-2%	?	2%	24	8.3µM*	1%
CN(C(=O)c1ccccc1Cl)c1ccccc1C(=O)NCc1ccccc1	0%	-2%	-3%	-11	13%	13%
Cc1ccc(S(=O)(=O)c2cc(O)ccc2O)cc1C	12%	4µM*	3%	-28	23%	-9%
COc1cc([C@H]2NC(=O)C[C@H]2C(=O)OCc2ccccc2)ccc1OC(C)C	.	.	.	-15	.	.
O=C(COc1ccccc1)Nc1cccc(-c2cn3cccnc3n2)c1	9.3µM*	2%	-1%	28	6.6µM*	-28%
CCCCCn1c(=O)c(C(=O)Nc2ccccc2C)c(O)c2ccccc21	65%	4%	1%	34	-24%	?
Cc1ccc(NC(=O)COC(=O)c2nn(C)c(=O)c3ccccc23)cc1F	.	.	-1%	3	.	5%
SMILES	Pf growth 48h	Sm TGR inh	SARS PLP yeast	HCMV antiviral	Pf growth 96h	HCV inhibitor
CCOC(=O)c1c(C)n(C)c2ccc(OCC(O)CN(CC)CC)cc12 (configuration not stated)	.	0%	1%	-21	5.9µM*	?
CCOc1ccc(S(=O)(=O)n2cc(-c3ccc(F)cc3)c(N)n2)cc1	.	-4%	-20%	-20	9.3µM*	?
CC(=O)c1cccc(NC(=O)CSc2nc3ccccc3c(=O)n2CCCN2CCOCC2)c1	.	.	0%	0	.	-3%
Cc1cnc(NC(=O)CN2CCN(c3ccccn3)CC2)s1	2%	-5%	-2%	-97*	0%	?
CC(=O)Nc1ccc(CN2C(=O)C(CCc3ccccc3)ON=C2c2cnccn2)cc1 (configuration not stated)	.	.	.	30	.	.
Cc1nc(CN2CCCCC2)cc(=O)[nH]1	-17%	-6%	7%	-14	26%	6%
Cc1nc2ccc(S(=O)(=O)N(CC(=O)Nc3ccc(F)cc3F)Cc3ccccc3)cc2s1	.	0%	.	-1	.	.
COC(=O)c1sccc1NC(=S)N1CCN(c2cc(C)ccc2C)CC1	10µM*	4%	-85%	-25	-24%	?
Cc1nn(Cc2ccccc2)c(C)c1NC(=O)CSc1nc2c(c(C(F)(F)F)n1)CCc1ccccc1-2	5.2µM*	-16%	6%	0	8.3µM*	?
CCOc1ccccc1NC(=O)c1cc(-c2ccccn2)nc2ccccc12	15µM*	-12%	-2%	0	?	-1%
C=CCNC(=S)NCc1cccnc1	13%	-5%	5%	?	51%	20%
Cc1cccc(C)c1C(O)c1ncc(-c2ccccc2Cl)[nH]1 (configuration not stated)	.	.	.	-3	.	.
COc1ccc([N+](=O)[O-])cc1NC(=O)Cc1ccc(Cl)cc1	-12%	-2%	-15%	-10	10µM*	8.9µM*
CC(=O)C1=C(O)C(=O)N(CCc2ccccc2)C1c1ccccc1[N+](=O)[O-] (configuration not stated)	-9%	-23%	-9%	-9	85%	0%

Compound activity from PubChem.
